Compounds without any hit were thinned out: in the full panel of roughly 83,000, 20% have a hit.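 Cell lines were cultured in 96-well plates, exposed to a single compound concentration, and assessed for percent growth 48 hours later.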 A number with no mark means an inactive call. The source made the active and inactive calls. How the source made its calls: active means growth percent below 10; inactive means the rest.
What follows are compounds tested on DU-145 prostate (assay: NCI-60 one-dose screen, 48 h (100 = growth as untreated, 0 = no growth, -100 = all killed)). Conditions: 10 µM unless noted.

Row | Structure (SMILES) | growth
1 | C=C(CC(=O)OC)C(C)=O | 107%
2 | O=C1/C(=C\c2cn(CC(O)CN3CCCCC3)c3ccccc23)c2ccccc2N1c1c(Cl)cccc1Cl (stereo unspecified) | -99.8% (active)
3 | CC/C=C(\C)C(CCC)(CN=O)C(=O)OCC (stereo unspecified) | 111%
4 | CN(C)C(=S)Sc1ccc([N+](=O)[O-])cc1[N+](=O)[O-] | 64.7%

Each compound was assayed on K-562 leukemia in the same assay as above. Conditions: 10 µM unless noted.

Row | Structure (SMILES) | growth
5 | CC(C)C1=NOC(=O)C1=Cc1cn(-c2ccccc2)nc1-c1ccccc1 | 42.2%
6 | CCN(CC)CCCNCc1cc(-c2ccccc2)nc2ccccc12 | 24.3%
7 | CCOC(=O)CCC[P+](c1ccccc1)(c1ccccc1)c1ccccc1 | 57.9%
8 | Cc1cccc(C[C@H](NC(=O)Nc2ccc(Cl)cc2F)C(=O)N[C@@H]2C(=O)N3C[C@H](O)C[C@H]3C(=O)N3CCN(C)C[C@H]3C(=O)N[C@@H](C)C(=O)N3C[C@H](C)C[C@H]3C(=O)O[C@H]2C)c1 | 24.4%
9 | COc1cc(C)cc2oc3oc(=O)c(C(=O)c4cc5cc(Br)ccc5o4)cc3c(=O)c12 | 103%
10 | COc1ccc(CC(C#N)c2ccc(Cl)cc2)cc1 (stereo unspecified) | 41.6%
11 | Clc1ccc(/C=N/Nc2nc3ccccc3s2)c(Cl)c1 | 91%
12 | Nc1nc(SCc2cccc([N+](=O)[O-])c2)c2[nH]cnc2n1 | 92%
13 | COC(=O)[C@]12CCC(C)(C)C[C@H]1C1=CC[C@@H]3[C@@]4(C)C/C(=C/c5cccnc5)C(=O)C(C)(C)[C@@H]4CC[C@@]3(C)[C@]1(C)CC2 | 5.39% [100 µM] (active)
14 | Cn1cc(-c2nnc(-c3cn(C)c4ncccc34)o2)c2ccccc21 | 10.3%
15 | Cc1ccc(C2=C/C(=C/c3ccc(Br)cc3)C(=O)N2CCc2ccc(S(N)(=O)=O)cc2)cc1 | 88.6%
16 | COc1ccc2nc3cc(Cl)ccc3c(Nc3ccc(O)cc3)c2c1 | 54.8%
17 | CCCCN(CC)CC(CC)Nc1cc(OC)cc2cccnc12 (stereo unspecified) | 114%
18 | O=C(Nc1cccc2ccccc12)c1cc2ccccc2cc1O | 14.7%
19 | C=C(C)[C@@H]1CC[C@]2(COCCC#N)CC[C@]3(C)[C@H](CC[C@@H]4[C@@](C)(CCCNCCC#N)[C@H](C(=C)C)CC[C@]43C)[C@@H]12 | 7.57% [100 µM] (active)
20 | Cc1ccc(-c2cn(C/C=C3\C=CN(S(=O)(=O)c4ccccc4)CC3)nn2)cc1 | 89.5%
21 | CN(C)c1ccc(-c2ccc(-c3ccc(C(=N)N)cc3)s2)cc1 | -4.45% (active)
22 | CCOC(=O)c1nn(C2CCCCO2)c2ccc(NC(=O)CN3CCOCC3)cc12 (stereo unspecified) | 90.4%
23 | Cn1cc(-c2noc(-c3cn(C)c4ncc(Br)cc34)n2)c2cc(Cl)ccc21 | 66.3%

Row | Structure (SMILES) | growth
24 | Cc1cc2c(C(C)C)c(O)c(O)c(C=NCc3ccoc3)c2c(O)c1-c1c(C)cc2c(C(C)C)c(O)c(O)c(C=NCc3ccco3)c2c1O | 9.26% (active)
25 | Cc1cccc(C[C@H](NC(=O)Nc2ccc(C)cc2F)C(=O)N[C@@H]2C(=O)N3C[C@H](O)C[C@H]3C(=O)N3CCN(C)C[C@H]3C(=O)N[C@@H](C)C(=O)N3C[C@H](C)C[C@H]3C(=O)O[C@H]2C)c1 | 23.1%
26 | COc1cc2c(c(Br)c1N)-c1cc(Br)c(N)cc1C2=O | 94.9%
27 | CCN(CC)CCSC(=O)C(O)(c1ccccc1)C1CCCC1 (stereo unspecified) | 96.4%
28 | CCN(CC)CCCOc1ccc2c(c1)O/C(=C\c1cccc(OC)c1)C2=O | 21.5%
29 | CCOC(=O)/C(C#N)=C(\C)CCc1ccccc1 | 142%
30 | O=C(CCN1CCCCC1)c1ccc(Cl)cc1 | 118%
31 | C[C@H]1[C@H](C)CC[C@]2(C(=O)O)CC[C@]3(C)C(=CC[C@@H]4[C@@]5(C)C/C(=C/c6ccco6)C(=O)C(C)(C)[C@@H]5CC[C@]43C)[C@H]12 | 7.11% [100 µM] (active)
32 | Cc1ccc(NC(=O)N[C@@H](Cc2cc(F)cc(F)c2)C(=O)N[C@@H]2C(=O)N3CCC[C@H]3C(=O)N3CCOC[C@H]3C(=O)N[C@@H](C)C(=O)N3C[C@H](C)C[C@H]3C(=O)O[C@H]2C)cc1 | 17.2%
33 | CCCCOC(=O)c1c(C)[nH]c(/C=C2\N=C(c3ccc[nH]3)C=C2OC)c1C | 9.48% (active)
34 | O=C(O)c1cn(C2CC2)c2cc(N3CCN(Cc4cc(Cl)ccc4O)CC3)c(F)cc2c1=O | 46.5%
35 | C[n+]1cccc(NC(=O)c2ccc3ccc4ccc(C(=O)Nc5ccc[n+](C)c5)nc4c3n2)c1 | 35.8%
36 | O=c1cc(-c2ccccc2)oc2cc(OCc3cn(Cc4ccc(F)cc4)nn3)cc(O)c12 | 109% [100 µM]
37 | CCc1ccc(NC(=O)N[C@@H](Cc2cc(F)cc(F)c2)C(=O)N[C@@H]2C(=O)N3C[C@H](O)C[C@H]3C(=O)N3CCOC[C@H]3C(=O)N[C@@H](C)C(=O)N3C[C@H](C)C[C@H]3C(=O)O[C@H]2C)cc1 | 24.7%
38 | C=C(CC(=O)OC)C(C)=O | 106%
39 | O=C1/C(=C\c2cn(CC(O)CN3CCCCC3)c3ccccc23)c2ccccc2N1c1c(Cl)cccc1Cl (stereo unspecified) | -35.6% (active)
40 | CC/C=C(\C)C(CCC)(CN=O)C(=O)OCC (stereo unspecified) | 114%
41 | CN(C)C(=S)Sc1ccc([N+](=O)[O-])cc1[N+](=O)[O-] | 8.13% (active)
